Test results from PubChem BioAssay.
The source made the active and inactive calls.

Experiments:
[1] = binders of probe aFSTL3 on microarray, primary screen, stem cell growth factor project, biochemical, small-molecule microarray, fluorescence 635/667 (AID 1064); conditions: higher = more signal;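 further: measures binding of the biotinylated anti-FSTL3 antibody to printed compounds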
[2] = binders from COS7 lysate, DM2A8 probe, primary screen, torsin A project, cell lysate, small-molecule microarray, fluorescence 635/667 (AID 1065); conditions: higher = more signal, COS7 lysate expressing mutant human TOR1A
[3] = binders of probe aFGF2 on microarray, primary screen, stem cell growth factor project, biochemical, small-molecule microarray, fluorescence 635/667 (AID 1067); conditions: higher = more signal;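 further: measures binding of biotinylated aFGF2 protein to printed compounds on slides; z-score merges feature fluorescence and signal-to-noise across triplicate slides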
[4] = binders of probe aFGF10 on microarray, primary screen, stem cell growth factor project, biochemical, small-molecule microarray, fluorescence 635/667 (AID 1071); conditions: higher = more signal;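 further: score merges 667 nm spot intensity and signal to noise from triplicate slides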
[5] = biological target: Neurogenic locus notch homolog protein 2 (Homo sapiens) (UniProt Q04721); assay: Notch2 binders on small-molecule microarrays, primary screen, biochemical, small-molecule microarray, 635 nm fluorescence, stem cell growth factors (AID 1073); conditions: Notch2 binding, higher = more signal
Chain of Neurogenic locus notch homolog protein 2 (Homo sapiens) (Q04721 whole entry, looked up, canonical isoform): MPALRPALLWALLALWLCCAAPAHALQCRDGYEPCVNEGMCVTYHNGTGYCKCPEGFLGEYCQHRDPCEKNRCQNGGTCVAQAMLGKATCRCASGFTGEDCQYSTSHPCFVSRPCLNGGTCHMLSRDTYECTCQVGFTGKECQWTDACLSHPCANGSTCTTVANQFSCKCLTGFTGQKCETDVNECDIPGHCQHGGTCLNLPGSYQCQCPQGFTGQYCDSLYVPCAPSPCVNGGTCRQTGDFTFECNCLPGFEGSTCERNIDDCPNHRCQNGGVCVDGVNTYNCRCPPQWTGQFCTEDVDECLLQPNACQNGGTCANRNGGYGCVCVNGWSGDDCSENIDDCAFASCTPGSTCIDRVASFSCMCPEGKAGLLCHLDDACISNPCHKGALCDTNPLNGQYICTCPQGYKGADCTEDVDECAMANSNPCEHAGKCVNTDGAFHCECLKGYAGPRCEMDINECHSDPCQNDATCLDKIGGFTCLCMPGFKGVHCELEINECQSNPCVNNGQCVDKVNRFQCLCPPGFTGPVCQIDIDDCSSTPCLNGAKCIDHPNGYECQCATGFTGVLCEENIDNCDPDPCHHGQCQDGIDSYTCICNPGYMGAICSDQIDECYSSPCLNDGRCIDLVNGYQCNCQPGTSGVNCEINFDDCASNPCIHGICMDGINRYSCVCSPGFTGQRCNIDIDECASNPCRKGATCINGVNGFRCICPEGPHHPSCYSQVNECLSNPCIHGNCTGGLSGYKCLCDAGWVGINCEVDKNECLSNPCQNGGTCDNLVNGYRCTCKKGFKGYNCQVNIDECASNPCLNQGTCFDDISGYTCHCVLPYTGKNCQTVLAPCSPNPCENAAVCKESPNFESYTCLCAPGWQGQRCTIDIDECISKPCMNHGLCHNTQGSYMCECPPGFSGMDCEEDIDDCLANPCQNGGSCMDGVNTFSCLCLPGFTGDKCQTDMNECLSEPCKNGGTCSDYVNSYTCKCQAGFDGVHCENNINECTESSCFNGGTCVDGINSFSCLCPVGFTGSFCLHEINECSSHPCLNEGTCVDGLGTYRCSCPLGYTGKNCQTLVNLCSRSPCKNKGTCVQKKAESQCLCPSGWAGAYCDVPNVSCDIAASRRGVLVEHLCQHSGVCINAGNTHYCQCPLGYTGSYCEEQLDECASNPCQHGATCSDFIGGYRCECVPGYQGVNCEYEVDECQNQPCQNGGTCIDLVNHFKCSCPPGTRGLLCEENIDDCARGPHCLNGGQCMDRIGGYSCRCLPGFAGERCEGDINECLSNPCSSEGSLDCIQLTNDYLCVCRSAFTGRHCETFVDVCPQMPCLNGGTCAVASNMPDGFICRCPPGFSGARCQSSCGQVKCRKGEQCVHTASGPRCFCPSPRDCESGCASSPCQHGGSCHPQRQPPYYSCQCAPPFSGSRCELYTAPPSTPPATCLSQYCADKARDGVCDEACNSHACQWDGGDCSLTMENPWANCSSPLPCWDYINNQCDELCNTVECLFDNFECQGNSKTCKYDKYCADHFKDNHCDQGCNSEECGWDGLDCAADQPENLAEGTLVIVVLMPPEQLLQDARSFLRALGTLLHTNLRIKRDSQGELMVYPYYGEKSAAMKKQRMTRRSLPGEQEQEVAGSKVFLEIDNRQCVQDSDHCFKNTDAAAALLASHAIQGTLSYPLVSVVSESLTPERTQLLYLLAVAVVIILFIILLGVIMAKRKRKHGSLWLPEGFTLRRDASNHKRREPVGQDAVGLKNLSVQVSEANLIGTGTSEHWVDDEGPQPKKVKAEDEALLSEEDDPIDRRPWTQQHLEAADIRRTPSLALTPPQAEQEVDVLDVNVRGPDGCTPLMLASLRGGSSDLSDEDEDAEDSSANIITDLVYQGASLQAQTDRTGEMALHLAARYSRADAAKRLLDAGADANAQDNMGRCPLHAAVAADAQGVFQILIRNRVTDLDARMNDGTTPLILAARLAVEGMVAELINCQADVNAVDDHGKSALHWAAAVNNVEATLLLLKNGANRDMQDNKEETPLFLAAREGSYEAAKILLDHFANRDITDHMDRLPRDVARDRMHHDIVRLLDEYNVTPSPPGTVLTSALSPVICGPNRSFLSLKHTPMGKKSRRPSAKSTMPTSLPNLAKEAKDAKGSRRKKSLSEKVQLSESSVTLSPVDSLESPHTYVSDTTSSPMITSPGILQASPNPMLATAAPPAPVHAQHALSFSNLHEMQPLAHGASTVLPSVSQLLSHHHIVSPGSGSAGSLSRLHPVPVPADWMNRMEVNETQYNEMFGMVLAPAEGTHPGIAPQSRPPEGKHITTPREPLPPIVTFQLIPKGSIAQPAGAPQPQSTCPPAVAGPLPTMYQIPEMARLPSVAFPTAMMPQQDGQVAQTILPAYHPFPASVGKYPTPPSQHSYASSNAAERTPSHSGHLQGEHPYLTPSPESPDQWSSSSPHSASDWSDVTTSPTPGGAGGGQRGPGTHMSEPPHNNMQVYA

[6] = biological target: Pro-neuregulin-1, membrane-bound isoform (Homo sapiens) (UniProt Q02297); assay: NRG1 binders on small-molecule microarrays, primary screen, psychiatric disease protein project, biochemical, small-molecule microarray, fluorescence 635/667 (AID 1075); conditions: NRG1 binding, 635 nm fluorescence, higher = more signal;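 further: score combines 667 nm spot fluorescence with signal to noise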
Chain of Pro-neuregulin-1, membrane-bound isoform (Homo sapiens) (Q02297 whole entry, looked up, the tested form may be a part, canonical isoform): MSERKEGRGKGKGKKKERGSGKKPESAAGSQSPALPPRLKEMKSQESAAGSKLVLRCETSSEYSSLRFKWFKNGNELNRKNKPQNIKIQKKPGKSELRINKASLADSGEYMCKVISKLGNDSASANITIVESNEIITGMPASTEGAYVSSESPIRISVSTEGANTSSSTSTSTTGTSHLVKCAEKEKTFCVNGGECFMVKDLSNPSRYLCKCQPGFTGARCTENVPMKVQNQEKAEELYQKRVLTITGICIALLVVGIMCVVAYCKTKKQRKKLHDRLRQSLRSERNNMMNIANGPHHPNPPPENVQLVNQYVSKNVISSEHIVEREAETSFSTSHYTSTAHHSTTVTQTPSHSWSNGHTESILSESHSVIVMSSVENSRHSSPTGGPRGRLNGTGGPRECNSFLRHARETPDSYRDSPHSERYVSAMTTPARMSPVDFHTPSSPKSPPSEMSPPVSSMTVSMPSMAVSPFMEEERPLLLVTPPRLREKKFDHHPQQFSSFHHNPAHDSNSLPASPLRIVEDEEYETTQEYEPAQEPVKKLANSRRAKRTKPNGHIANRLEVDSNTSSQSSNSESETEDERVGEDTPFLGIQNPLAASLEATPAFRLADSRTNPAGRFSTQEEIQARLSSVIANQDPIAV

[7] = system: Neuregulin-1 EGF-like domain; assay: binders of neuregulin-1 EGF-like domain, primary screen, biochemical, small-molecule microarray, 635 nm fluorescence (AID 1081); conditions: small-molecule microarray binding, higher = more signal;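 further: binding of the protein to compounds printed on small-molecule microarray slides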
[8] = FRG1 promoter luciferase signal modulators, primary screen, FRG1 inhibition for FSHD, cell-based, C2C12 myotubes, firefly/Renilla luciferase, luminescence (AID 1084); conditions: higher = more signal, called active from +8 up or from −8 down
[9] = binders of probe aFST on microarray, primary screen, stem cell growth factor project, biochemical, small-molecule microarray, fluorescence 635/667 (AID 1086); conditions: higher = more signal;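 further: score merges 667 nm fluorescence with signal-to-noise of each printed compound spot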
[10] = binders of probe aHhip on microarray, primary screen, stem cell growth factor project, biochemical, small-molecule microarray, fluorescence 635/667 (AID 1087); conditions: higher = more signal;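 further: score merges spot fluorescence at 667nm with spot signal to noise ratio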
[11] = system: PRMT1 (protein arginine N-methyltransferase 1); assay: PRMT1 binders on small-molecule microarrays, primary screen, biochemical, small-molecule microarray, 635 nm fluorescence (AID 1088); conditions: small-molecule microarray binding, higher = more signal;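 further: binding of Prmt1 protein to compounds spotted on small-molecule microarray slides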
[12] = yeast growth modulation, basal conditions, primary screen, YJM789 clinical isolate, OD600, 24 h (AID 1089);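 further: growth of clinical yeast isolate S. cerevisiae YJM 789 seeded 1000 cells per well; test concentration not given here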; conditions: S. cerevisiae YJM789 growth, higher = more signal, called active from +8 up or from −8 down
[13] = fission yeast growth modulation, primary screen, strain 972, OD600, 24 h, no modulator (AID 1090);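 further: basal condition with compound alone and no growth modifier present; test concentration not given here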; conditions: S. pombe 972 growth, higher = more signal, called active from +8 up or from −8 down
[14] = S. cerevisiae growth modulation with rapamycin, primary screen, strain BY4716, OD600, 96 h (AID 1091); conditions: higher = more signal, called active from +8 up or from −8 down; further: test concentration not given here
[15] = biological target: Torsin-1A-interacting protein 2 (Homo sapiens) (UniProt Q8NFQ8); assay: LULL1 binders on small-molecule microarray, primary screen, cell lysate, human LULL1 lysate, 635/667 nm fluorescence (AID 1092); conditions: hLULL1 lysate binding, 635 nm fluorescence, higher = more signal;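 further: probe is lysate of COS7 cells overexpressing human LULL1; score merges per-feature 667 nm fluorescence with signal-to-noise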
Chain of Torsin-1A-interacting protein 2 (Homo sapiens) (Q8NFQ8 whole entry, looked up): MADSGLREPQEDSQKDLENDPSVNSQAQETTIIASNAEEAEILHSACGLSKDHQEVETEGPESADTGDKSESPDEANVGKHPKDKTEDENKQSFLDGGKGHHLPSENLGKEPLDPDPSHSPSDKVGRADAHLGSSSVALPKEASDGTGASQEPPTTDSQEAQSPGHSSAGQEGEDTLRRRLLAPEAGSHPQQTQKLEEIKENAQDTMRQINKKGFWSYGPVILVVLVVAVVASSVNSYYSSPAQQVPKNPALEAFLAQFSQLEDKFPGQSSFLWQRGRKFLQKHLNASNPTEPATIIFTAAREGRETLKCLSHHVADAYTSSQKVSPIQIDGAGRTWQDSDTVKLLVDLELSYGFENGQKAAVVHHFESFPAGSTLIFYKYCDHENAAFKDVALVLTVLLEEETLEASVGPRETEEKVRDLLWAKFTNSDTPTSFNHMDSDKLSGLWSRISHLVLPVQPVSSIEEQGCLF

[16] = E. coli growth modulation, two-sided OD650, primary screen, E. coli filamentation project, strain DRC41, 24 h (AID 1093); conditions: OD650, 24 h, higher = more signal, called active from +8 up or from −8 down;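 further: MC1000 strain lacking acrAB efflux and sulA so SOS filamentation is blocked; test concentration not given here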
[17] = small-molecule microarray binders of probe aLefty2, primary screen, biochemical, biotinylated probe, 635/667 nm fluorescence (AID 1094); conditions: higher = more signal;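 further: score merges spot fluorescence near 667 nm with spot signal-to-noise ratio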
[18] = system: Noggin (protein binding on small-molecule microarray); assay: Noggin binders on small-molecule microarray, primary screen, biochemical, 635/667 nm fluorescence (AID 1095); conditions: 635 nm fluorescence, higher = more signal;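 further: score merges 667 nm feature fluorescence with signal to noise over triplicate slides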
[19] = biological target: Neurogenic locus notch homolog protein 3 (Homo sapiens) (UniProt Q9UM47); assay: NOTCH3 binders on small-molecule microarray, primary screen, biochemical, 635/667 nm fluorescence (AID 1096); conditions: NOTCH3 binding, 635 nm fluorescence, higher = more signal
[20] = small-molecule microarray binders of probe aEGFR, primary screen, biochemical, biotinylated probe, 635/667 nm fluorescence (AID 1097); conditions: higher = more signal;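 further: probe is a biotinylated anti-EGFR antibody binding compounds printed on slides; score combines fluorescence near 667 nm and signal to noise of each spot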

Compound | composite z-score [1] | composite z-score [2] | composite z-score [3] | composite z-score [4] | composite z-score [5] | composite z-score [6] | composite z-score [7] | z-score [8] | composite z-score [9] | composite z-score [10] | composite z-score [11] | z-score [12] | z-score [13] | z-score [14] | composite z-score [15] | z-score [16] | composite z-score [17] | composite z-score [18] | composite z-score [19] | composite z-score [20]
COC(=O)C1=CC(CCCO)=CC(c2ccc(CN3CCCC3)cc2)N(Cc2cc3c(cc2Br)OCO3)C=C1C(=O)OC (stereo not given) | 0.942 | 1.66 | 0.19 | 1.26 | 1.61 | 2.4 | 1.18 | 0.046 (inactive) | 1.97 | 0.0605 | 1.57 | -0.622 (inactive) | -1.23 (inactive) | -0.371 (inactive) | 3.5 | -0.327 (inactive) | 0.639 | 0.719 | 1.01 | 0.481
COCCCNC(=O)[C@@]1(Sc2ccc(C)cc2)CC(=O)N(Cc2ccccc2Cl)[C@@H]1c1ccc(CO)cc1I | 0.386 | -0.983 | -0.191 | -0.304 | -0.911 | 1.08 | 0.449 | -2.5 (inactive) | -0.431 | -0.0994 | -0.76 | -0.89 (inactive) | -2.01 (inactive) | 0.0449 (inactive) | 1.04 | 0.668 (inactive) | -0.0654 | -0.691 | -0.318 | -0.249
C=CCNC(=O)[C@H]1[C@@H]2C(=O)O[C@@H](c3ccccc3)[C@@H](c3ccccc3)N2[C@@H](c2ccc(OCCO)cc2)[C@]12C(=O)Nc1ccc(C#CCNC(N)=O)cc12 | 0.264 | 0.311 | 0.0015 | 0.641 | 0.112 | 0.883 | 0.817 | -0.651 (inactive) | 1.28 | 0.0623 | 1.56 | 2.34 (inactive) | 1.48 (inactive) | 4.76 (inactive) | 1.98 | 0.714 (inactive) | 0.155 | 1.1 | 1.07 | 0.0562
